High-throughput results from PubChem.
NPR1 activator – GC-A stimulated cGMP production enhancers – HEK293 GC-A cells, cGMP TR-FRET, EC30 ANP, primary screen. 0% at EC30 ANP, 100% saturating ANP. AID 1671463, 2021. activation, % at 10 µM. 0.14% of 370,000 active. Atrial natriuretic peptide receptor 1 (Homo sapiens), P16066; in the data active = activation above about 40%
APOBEC3A inh – APOBEC3A ssDNA deaminase inhibitors, primary screen, selectivity assay for APOBEC3G inhibitor project, biochemical, FAM/TAMRA oligo cleavage fluorescence; AID 493011, 2011; DNA dC->dU-editing enzyme APOBEC-3A (Homo sapiens), P31941; 0.41% of 330,000 active; recombinant A3A, FAM/TAMRA ssDNA deamination fluorescence; inhibition, % at 20 µM;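 active = at least 40% inhibition at 20 µM here, with at most 30% in a related deaminase screen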;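 also: plate controls were A3A with DMSO for no effect and wells lacking A3A enzyme for full effect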
Target sequence (P31941 whole entry, looked up): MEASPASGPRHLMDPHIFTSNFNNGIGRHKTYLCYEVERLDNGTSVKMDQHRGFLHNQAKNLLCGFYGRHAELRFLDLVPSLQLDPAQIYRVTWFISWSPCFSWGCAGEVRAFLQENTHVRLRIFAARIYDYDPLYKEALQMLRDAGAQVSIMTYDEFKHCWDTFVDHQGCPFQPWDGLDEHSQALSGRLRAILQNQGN
GC-B act – human GC-B receptor activators, primary screen, HEK293 GC-B cells, cGMP TR-FRET, EC30 CNP; Atrial natriuretic peptide receptor 2 (Homo sapiens), P20594; 0% at EC30 CNP, 100% saturating CNP; activation, % at 10 µM; 0.11% of 370,000 active;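 active = activation at 10 µM reaching about 35% in either raw or pattern-adjusted values, limit read from the data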
A3G deaminase – APOBEC3G DNA deaminase inhibitors, primary screen, biochemical, fluorescence, single-stranded DNA substrate, uHTS; DNA dC->dU-editing enzyme APOBEC-3G (Homo sapiens), Q9HC16; recombinant A3G, ssDNA deamination FAM/TAMRA fluorescence; inhibition, % at 20 µM; 0.28% of 330,000 active;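 active = inhibition of at least 40% at 20 µM, with no more than 30% in the related APOBEC3A deaminase screen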;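 also: plate controls were DMSO wells with A3G for no effect and wells lacking A3G enzyme for full effect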
PfG6PD inh – PfG6PD enzyme inhibitors, primary screen, biochemical, fluorescence intensity, uHTS; glucose-6-phosphate dehydrogenase-6-phosphogluconolactonase (Plasmodium falciparum 3D7); PfGluPho enzyme, NADPH resazurin-diaphorase fluorescence; inhibition, % at 20 µM; 0.78% of 350,000 active; AID 504690, 2011;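 active = inhibition reaching at least a set limit at 20 µM in the primary screen, cut at about 59% in these data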;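 also: 0% = DMSO wells with substrate and 100% = DMSO wells lacking glucose-6-phosphate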
Neddylation inh – inhibitors of cullin neddylation, primary screen, biochemical, TR-FRET, uHTS, NAE and Ubc12. NEDD8-conjugating enzyme Ubc12 (Homo sapiens) + NEDD8-activating enzyme E1 regulatory …. inhibition, % at 25 µM. 0.58% of 360,000 active. AID 651699, 2012; in the data active = inhibition above about 36%
A3G conf – APOBEC3G deaminase inhibitor retest, confirmation, biochemical, fluorescence, single-stranded DNA substrate, single concentration | shares compounds with A3G deaminase | recombinant A3G ssDNA deaminase, UDG/FAM-TAMRA fluorescence | inhibition, % at 20 µM | 72% of 890 active | AID 493152, 2011;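 active = inhibition reaching a set limit in any replicate at 20 µM, the limit being 80% of the first screen's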
UDG ctr A3G – E. coli UDG inhibitors, confirmation, counter-screen for APOBEC3G inhibitor project, biochemical, single concentration, fluorescence, FAM/TAMRA oligo. 710 tested, under 10 active. inhibition, % at 20 µM. UDG counterscreen. shares compounds with A3G deaminase;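 active = compounds giving 40% or more inhibition at 20 µM in any one of the three replicates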;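 also: plate controls were DMSO wells with UDG and oligo for no effect and DMSO wells lacking both for full effect; inhibitors lower the FAM signal released by uracil excision and alkaline cleavage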
Target sequence (P12295 whole entry, looked up): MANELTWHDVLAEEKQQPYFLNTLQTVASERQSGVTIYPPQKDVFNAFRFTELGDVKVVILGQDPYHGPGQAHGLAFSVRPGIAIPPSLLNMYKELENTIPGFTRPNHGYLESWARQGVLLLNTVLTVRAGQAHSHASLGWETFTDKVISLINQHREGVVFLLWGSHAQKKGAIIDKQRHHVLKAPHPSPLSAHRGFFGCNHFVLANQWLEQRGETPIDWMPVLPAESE
Starred values were filed as active, the others as inactive; . = not tested or not shown. Shown are actives, neighbours in structure and some others; about 2% of the full set was active somewhere.

SMILES	NPR1 activator	APOBEC3A inh	GC-B act	A3G deaminase	PfG6PD inh	Neddylation inh	A3G conf	UDG ctr A3G
CCc1ccc(CN2CCC(C(=O)Nc3ccc(Oc4ccccc4)nc3)CC2)o1	3.2	0.5	-1.5	41.4*	0.0	0.1	0.2	.
CCCC(=O)OC12CCCN(C1)/C(=C/c1ccc(Cl)cc1)C2 (configuration not stated)	1.6	.	2.9	.	.	.	.	.
COc1ccc(CCC[C@H](CCC(=O)N(c2ccccc2)c2ccccc2)CCc2ccccc2)cc1	1.6	.	9.6	.	.	.	.	.
COC(=O)C1=C(C)N(C)C(=NCC2CC2)NC1c1cccc(C(F)(F)F)c1 (configuration not stated)	-13.3	.	-8.8	.	.	.	.	.
O=C1CC2c3cc(Br)ccc3CCN2C(=O)CN1Cc1ccccc1 (configuration not stated)	-4.1	.	-1.3	.	.	.	.	.
CCN1CCN(C(=S)c2ccc(Cl)cc2)CC1	3.5	-0.8	-1.9	68.4*	80.9*	-1.4	75.2*	-2.5
O=C(Nc1nc(-c2nc3ccccc3s2)cs1)C1CC1	7.2	0.1	1.3	42.5*	40.6	-183.2	-0.7	.
O=S(=O)(c1ccc(CN2CCOCCOCCN(Cc3ccc(S(=O)(=O)C(F)(F)F)cc3)CCOCC2)cc1)C(F)(F)F	-1.3	.	-4.0	.	.	.	.	.
COC(=O)[C@H]1C[C@@]2(N3CCCCC3)c3ccccc3N(C(=O)OC(C)(C)C)[C@H]2N1C(=O)OC(C)(C)C	-25.8	.	-22.2	.	.	.	.	.
COc1ccc(/C=N/n2c(-c3n[nH]c4c3CCC4)n[nH]c2=S)cc1OC	-2.3	-0.4	6.4	47.7*	57.9	11.7	60.6*	-3.3
CCc1ccc(-n2c(=O)c3ccccc3n3c(=S)[nH]nc23)cc1	0.4	-5.1	0.5	60.5*	35.1	-17.8	76.3*	-2.5
FC(F)(F)c1ccccc1NC(=S)OC1CCC12CCC(c1ccccc1)CC2 (configuration not stated)	1.8	.	1.0	.	.	.	.	.
O=C1/C(=C\c2ccc(O)c(O)c2)SC(=S)N1Cc1ccccc1	3.8	-5.7	-0.6	-10.5	-36.8	-38.4	.	.
Clc1ccccc1-c1nn2c(-c3ccncc3)nnc2s1	.	1.0	.	48.9*	51.1	-75.3	25.3*	-0.9
O=c1c2ccccc2n(Cc2ccno2)n1[C@@H](Cc1ccccc1)Cn1cc(C2CCCC2)nn1	-8.1	.	-7.0	.	.	.	.	.
O=C(NCc1cccnc1)C(=O)NCC(c1ccco1)N1CCN(c2ccc(F)cc2)CC1 (configuration not stated)	0.8	-2.4	11.6	42.4*	-6.6	0.9	-9.8	-1.6
COc1cc(-c2nc(=S)[nH][nH]2)cc(OC)c1OC	3.1	-5.4	0.6	61.8*	18.7	4.9	94.5*	-1.1
COc1ccc(-c2nc(=S)[nH][nH]2)cc1OC	0.4	-14.7	0.5	61.1*	20.1	10.5	93.2*	1.6
N#Cc1c(-c2ccncc2)c2c([nH]c1=S)CCCC2	2.6	-5.1	3.3	45.9*	52.0	-1.4	85.0*	-2.2
CC(=O)/C(=N/Nc1cccc(C)c1)N1CCOCC1	2.7	-3.2	-0.3	45.4*	4.0	1.4	3.1	-3.3
O=[N+]([O-])c1ccc(S(=O)(=O)Nc2ccc(-c3ccccc3)cc2)cc1	3.9	.	-1.4	.	-15.2	-41.4	.	.
